We go through six compounds from PubChem BioAssay (NCATS).

Records with an inconclusive call do not appear. The source made the active and inactive calls. Unless noted, calls follow the shape of the dose curve; as a rule, active = well fitted curve in either direction with a large enough effect (not every such curve was filed as active); inconclusive = small, poorly fitted or top-dose-only effect, or another doubt; inactive = flat fitted curve, though single readings scatter.

Assay [1] has as its target Lysosomal acid glucosylceramidase (Homo sapiens) (UniProt P04062). The assay is described as follows: Glucocerebrosidase-p2 (AID 348; in the data active = potency below about 10 µM; also: potency is read from the fitted curve at half-maximal effect). The settings on record: purified GBA, blue fluorogenic substrate, 40 min. In short, it runs like this:
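Normal human glucocerebrosidase (0.2 nM) with blue fluorogenic substrate (80 uM final) in citrate/phosphate pH 5.9 with 10mM sodium taurocholate, 0.01% tween-20; 40 min RT, NaOH/glycine stop; fluorescence Ex 365/Em 440; AC50 from a titration from 0.6 nM upwards.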

A short description of assay [2]: AP1 Signaling Pathway (AID 357).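 Also: ME-180 reporter cells stimulated with EGF at its EC50 level; % is scaled to controls: 0 for no effect and ±100 for the full control effect.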 The settings on record: ME-180 AP-1-bla reporter, EGF-induced, beta-lactamase ratio, 5 h; at 7.69 µM (top of the series) unless noted. The essentials:
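Modulation of EGF-driven AP-1 transcription was assessed with a beta-lactamase reporter in ME-180 cells. Compound and EC50 EGF were co-incubated 5 hours at 37 °C before 2.5-hour CCF4 loading at room temperature and dual-emission reading.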

Assay [3] concerns the target Cytochrome P450 1A2 (Homo sapiens) (UniProt P05177). Description: p450-cyp1a2 (AID 410; calls by dose curve;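 also: -100% = full effect of reference inhibitor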). The settings on record: recombinant CYP1A2, luciferin-ME demethylation, luminescence; series mostly up to 57 µM. In short, it runs like this:
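Luminescent demethylation readout: Luciferin-ME (100uM, equal to Km) turned over by 20nM CYP1A2 for 60 min at room temperature after NADPH regeneration addition, following 10 min compound preincubation. Normalization used 57 uM furafylline as full inhibition.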

The nature of assay [4]: NFAT Signaling Pathway (AID 444).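 Also: carbachol stimulus at about its EC50 of 1 µM final; % is scaled to controls: 0 for no effect and ±100 for the full control effect.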 The settings on record: Jurkat NFAT-bla M1, carbachol, beta-lactamase ratio, 5 h; at 7.69 µM (top of the series) unless noted. In short, it runs like this:
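Jurkat cells carrying an NFAT-driven β-lactamase reporter and co-transfected muscarinic M1 receptor were treated with compound plus carbachol (1 uM final, an EC50 level) for 5 h at 37 °C. CCF4 loading followed for 1 h at RT; 460/530 nm ratio gave %activity.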

Assay [5] is described as follows: Stat Signaling Pathway (AID 446).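 Also: ME-180 cervical cancer cells given 40 pM IL-6 alongside compound; SIE-controlled beta-lactamase reporter measured as 460/530 nm FRET emission ratio; % is scaled to controls: 0 for no effect and ±100 for the full control effect.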 The settings on record: ME-180 (cervical carcinoma) SIE beta-lactamase reporter, IL-6 stimulated, 5 h; at 7.69 µM (top of the series) unless noted. In short, it runs like this:
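Emission at 460 and 530 nm (excitation 405 nm) reports SIE-controlled beta-lactamase in ME-180 cells. Cells received compound with 40 pM IL-6 for 5 hrs at 37 C; data scaled between 300 pM IL-6 and 125 nM JAK-inhibitor controls.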

The target in assay [6] is Glucocorticoid receptor (Homo sapiens) (UniProt P04150). The assay is described as follows: GR-EFC Redistribution (AID 451; calls by dose curve; also: potency is read from the fitted curve at half-maximal effect). The settings on record: CHO-K1 GR-EFC translocation, beta-gal luminescence, 2 h. In short, it runs like this: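 CHO-K1 cells stably expressing nuclear-localized β-gal enzyme acceptor and GR fused C-terminally to the enzyme donor fragment; ligand-driven nuclear translocation restores β-gal by complementation. Compounds titrated up to 46 uM final, 2 h at 37 °C; luminescence read.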
Glucocorticoid receptor (Homo sapiens), sequence (P04150 whole entry, looked up, the tested form may be a part): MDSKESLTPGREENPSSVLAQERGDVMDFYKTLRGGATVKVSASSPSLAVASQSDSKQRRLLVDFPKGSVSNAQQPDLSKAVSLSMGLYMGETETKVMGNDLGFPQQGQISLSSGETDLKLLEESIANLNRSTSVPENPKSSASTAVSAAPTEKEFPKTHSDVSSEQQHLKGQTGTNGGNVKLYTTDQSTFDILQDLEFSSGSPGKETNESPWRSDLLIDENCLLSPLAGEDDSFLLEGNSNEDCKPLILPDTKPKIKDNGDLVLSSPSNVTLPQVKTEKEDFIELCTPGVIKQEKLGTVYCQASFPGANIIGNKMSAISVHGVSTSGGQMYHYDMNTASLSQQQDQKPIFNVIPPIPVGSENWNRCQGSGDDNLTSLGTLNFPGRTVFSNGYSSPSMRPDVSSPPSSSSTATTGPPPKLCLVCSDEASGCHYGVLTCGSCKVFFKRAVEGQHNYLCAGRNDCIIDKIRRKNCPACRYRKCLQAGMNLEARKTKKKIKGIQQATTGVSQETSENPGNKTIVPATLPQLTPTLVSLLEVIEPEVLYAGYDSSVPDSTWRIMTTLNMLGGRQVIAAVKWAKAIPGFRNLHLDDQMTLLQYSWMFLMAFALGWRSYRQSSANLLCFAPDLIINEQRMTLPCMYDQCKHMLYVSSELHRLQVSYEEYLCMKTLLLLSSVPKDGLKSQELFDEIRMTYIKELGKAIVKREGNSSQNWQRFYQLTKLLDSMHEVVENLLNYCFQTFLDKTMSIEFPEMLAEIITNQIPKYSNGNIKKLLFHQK

Assay [7] concerns the target Mitogen-activated protein kinase 10 (Mus musculus) (UniProt Q61831). Description: JNK3 AlphaScreen Assay (AID 530).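 Also: kinase came from lysate of stimulated human HepG2 cells; signal reports phosphorylation of biotinylated GST-cJun 1-79 at Ser73 with 10 µM ATP; % is scaled to controls: 0 for no effect and ±100 for the full control effect.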 Particulars: JNK3 lysate, c-Jun phosphorylation; series mostly up to 57.1 µM. In short, it runs like this:
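Phosphorylation of biotinylated GST-cJun(1-79) at Ser73 is measured by AlphaScreen proximity luminescence. Enzyme is JNK3 in HepG2 lysates activated with interleukin-1beta and tumor necrosis factor alpha; ATP is 10 uM final.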
Background: Alpha assays give light when donor and acceptor beads are brought close together.

Assay [8] addresses 3',5'-cyclic-AMP phosphodiesterase 4B (Homo sapiens) (UniProt Q07343). Description: qHTS Assay for Inhibitors of PDE-IV (AID 607; active = well fitted activation curve with a large enough effect in the main read-out, with a control signal flat, not every such curve was filed as active; also: % of control where 0% means no effect). Particulars: HEK293 ACTOne CNG channel cells, membrane potential fluorescence; series mostly up to 22.9 µM. The essentials:
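The readout is membrane depolarisation from a cAMP-sensing CNG channel, detected with a potential dye at ex 535/em 590. Cells were HEK293-derived (endogenous PDE-IV) at 1000 cells/well, titrated up to 22.9 uM final.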

A short description of assay [9]: qHTS Assay for Lipid Storage Modulators (AID 1519; calls by dose curve). The settings on record: Drosophila S3 cells, BODIPY lipid droplet/cell ratio, laser cytometry, cells loaded with oleic acid; for activity change, negative = inhibition: at 57.5 µM (top of the series). In short, it runs like this:
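Cells seeded at 5,000 per well were treated with compounds over a concentration series and loaded with oleic acid (400 uM, as added). Lipid droplet fluorescence (488 nm excitation, 500-530 nm channel) was read by laser-scanning cytometry and normalized to 20 uM Triacsin C.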

The nature of assay [10]: Primary qHTS for small molecule stabilizers of the endoplasmic reticulum resident proteome: Secreted ER Calcium Modulated Protein (SERCaMP) assay (AID 1508630; active = well fitted curve in the direction sought with a large enough effect; an effect the other way counts as inactive or inconclusive; also: % is scaled to controls: 0 for no effect and ±100 for the full control effect). The settings on record: SH-SY5Y GLuc-SERCaMP (Gaussia luciferase released on ER calcium loss) secretion, thapsigargin, luminescence; series mostly up to 38.4 µM. In short, it runs like this: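 The SH-SY5Y reporter protocol was run at 3 concentrations up to 38.3 uM (primary) or 11 concentrations (follow-up): 16 h compound, 100 nM thapsigargin for 4 h, then extracellular luciferase luminescence.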
On the technique in general: qHTS replaces the single test concentration by a dilution series.

Assay [11] has as its target Cytochrome P450 2C9 (Homo sapiens) (UniProt P11712). Description: qHTS Assay for Inhibitors and Substrates of Cytochrome P450 2C9 (AID 883; active = well fitted curve in the direction sought with a large enough effect; an effect the other way counts as inactive or inconclusive; also: nearly all actives have a fitted effect of over 60% in size; also: potency is read from the fitted curve at half-maximal effect). Particulars: recombinant CYP2C9, luciferin-H luminescence, 60 min; series mostly up to 57.1 µM. In short, it runs like this:
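Human CYP2C9 (10nM) hydroxylated Luciferin-H (100uM, at its KM) to luciferin in 25mM KPO4. Compound was preincubated 10 min at 37C, then NADPH regeneration started a 60 min reaction at 37C. Luminescence was read after detection reagent, normalized to 57uM sulphaphenazole.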

Assay [12] deals with Cytochrome P450 3A4 (Homo sapiens) (UniProt P08684). Description: qHTS Assay for Inhibitors and Substrates of Cytochrome P450 3A4 (AID 884; active = well fitted curve in the direction sought with a large enough effect; an effect the other way counts as inactive or inconclusive; also: potency is read from the fitted curve at half-maximal effect; nearly all actives have a fitted effect of over 50% in size). Particulars: recombinant CYP3A4, Luciferin-PPXE luminescence; series mostly up to 57.1 µM. The essentials:
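Luminescent readout of luciferin produced by CYP3A4 (20 nM) dealkylation of Luciferin-PPXE, 25 uM (its KM). NADPH-driven reaction ran 60 min at RT after 10 min compound preincubation; data scaled to 57 uM ketoconazole as 100% inhibition.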

Assay [13] shares this target. Description: qHTS Assay for Activators of Cytochrome P450 3A4 (AID 885; active = well fitted curve in the direction sought with a large enough effect; an effect the other way counts as inactive or inconclusive; also: nearly all actives have a fitted effect of over 65% in size). The settings on record: recombinant CYP3A4, Luciferin-PPXE luminescence, 60 min; series mostly up to 57.1 µM. The essentials:
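Activators are scored by enhanced luminescence from CYP3A4 conversion of luciferin-PPXE (25uM, equal to KM) to luciferin, after 60 min at RT with an NADPH-regenerating system.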

The mark [14] stands for this setting: measured here: cell count channel max response.
Setting [15] is: measured here: lipid channel max response.

Lysosomal acid glucosylceramidase (Homo sapiens), sequence (P04062 whole entry, looked up): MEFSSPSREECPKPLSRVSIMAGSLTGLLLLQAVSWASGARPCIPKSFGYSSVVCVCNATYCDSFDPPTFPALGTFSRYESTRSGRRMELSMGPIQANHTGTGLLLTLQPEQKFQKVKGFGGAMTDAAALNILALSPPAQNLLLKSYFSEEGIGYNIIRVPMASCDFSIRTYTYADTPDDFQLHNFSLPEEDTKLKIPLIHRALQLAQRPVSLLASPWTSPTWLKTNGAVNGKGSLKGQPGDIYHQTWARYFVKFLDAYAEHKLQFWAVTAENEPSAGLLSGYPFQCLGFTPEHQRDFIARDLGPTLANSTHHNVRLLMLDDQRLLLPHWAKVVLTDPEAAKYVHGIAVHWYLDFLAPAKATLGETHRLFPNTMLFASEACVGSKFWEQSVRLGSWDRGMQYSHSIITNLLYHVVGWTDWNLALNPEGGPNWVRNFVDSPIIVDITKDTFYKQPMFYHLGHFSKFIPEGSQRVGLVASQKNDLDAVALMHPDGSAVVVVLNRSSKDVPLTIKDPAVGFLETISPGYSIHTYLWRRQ
Cytochrome P450 1A2 (Homo sapiens), sequence (P05177 whole entry, looked up): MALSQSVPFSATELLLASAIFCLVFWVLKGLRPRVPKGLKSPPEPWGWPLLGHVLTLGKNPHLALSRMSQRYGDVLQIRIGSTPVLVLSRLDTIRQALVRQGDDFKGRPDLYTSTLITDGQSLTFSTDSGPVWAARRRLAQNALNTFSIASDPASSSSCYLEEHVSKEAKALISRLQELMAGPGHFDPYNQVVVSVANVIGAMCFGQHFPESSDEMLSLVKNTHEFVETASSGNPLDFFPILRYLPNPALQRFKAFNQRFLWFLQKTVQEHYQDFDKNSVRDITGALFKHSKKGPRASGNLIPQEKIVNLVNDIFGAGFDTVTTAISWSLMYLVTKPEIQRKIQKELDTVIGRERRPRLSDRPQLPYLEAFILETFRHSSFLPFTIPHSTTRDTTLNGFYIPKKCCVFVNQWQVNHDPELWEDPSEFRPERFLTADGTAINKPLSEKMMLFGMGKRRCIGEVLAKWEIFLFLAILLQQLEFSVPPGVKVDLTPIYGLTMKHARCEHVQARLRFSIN
3',5'-cyclic-AMP phosphodiesterase 4B (Homo sapiens), sequence (Q07343 whole entry, looked up): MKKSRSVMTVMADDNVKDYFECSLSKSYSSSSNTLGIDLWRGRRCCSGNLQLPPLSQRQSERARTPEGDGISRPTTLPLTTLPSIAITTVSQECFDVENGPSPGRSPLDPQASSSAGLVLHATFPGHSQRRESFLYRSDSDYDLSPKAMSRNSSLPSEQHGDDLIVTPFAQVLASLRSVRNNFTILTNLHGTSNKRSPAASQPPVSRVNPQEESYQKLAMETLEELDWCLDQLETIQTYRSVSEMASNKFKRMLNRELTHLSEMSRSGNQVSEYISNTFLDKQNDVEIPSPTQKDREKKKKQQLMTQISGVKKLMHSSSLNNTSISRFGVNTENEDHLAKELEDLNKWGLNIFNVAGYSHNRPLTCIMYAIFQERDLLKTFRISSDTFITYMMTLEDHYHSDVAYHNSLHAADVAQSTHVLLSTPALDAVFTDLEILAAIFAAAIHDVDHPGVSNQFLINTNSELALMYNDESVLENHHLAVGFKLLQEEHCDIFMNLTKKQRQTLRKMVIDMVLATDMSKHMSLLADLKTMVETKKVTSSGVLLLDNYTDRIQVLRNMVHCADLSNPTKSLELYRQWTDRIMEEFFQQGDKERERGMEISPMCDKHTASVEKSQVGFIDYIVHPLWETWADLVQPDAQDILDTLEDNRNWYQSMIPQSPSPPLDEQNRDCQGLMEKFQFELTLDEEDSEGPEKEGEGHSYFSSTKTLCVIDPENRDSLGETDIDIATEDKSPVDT
Cytochrome P450 3A4 (Homo sapiens), sequence (P08684 whole entry, looked up): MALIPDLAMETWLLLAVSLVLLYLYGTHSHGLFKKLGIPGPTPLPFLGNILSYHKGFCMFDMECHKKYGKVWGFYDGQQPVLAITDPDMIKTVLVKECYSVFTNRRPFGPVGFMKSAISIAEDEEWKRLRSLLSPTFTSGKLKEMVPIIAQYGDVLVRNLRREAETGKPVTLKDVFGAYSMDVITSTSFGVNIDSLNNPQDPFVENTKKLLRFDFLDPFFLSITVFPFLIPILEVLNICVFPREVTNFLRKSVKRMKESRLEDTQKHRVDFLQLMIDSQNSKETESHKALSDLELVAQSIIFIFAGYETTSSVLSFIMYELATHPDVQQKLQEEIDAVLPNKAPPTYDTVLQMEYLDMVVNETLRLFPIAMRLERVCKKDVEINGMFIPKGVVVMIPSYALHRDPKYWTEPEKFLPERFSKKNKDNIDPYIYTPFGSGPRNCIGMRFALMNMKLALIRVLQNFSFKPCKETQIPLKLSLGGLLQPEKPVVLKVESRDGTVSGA
Cytochrome P450 2C9 (Homo sapiens), sequence (P11712 whole entry, looked up): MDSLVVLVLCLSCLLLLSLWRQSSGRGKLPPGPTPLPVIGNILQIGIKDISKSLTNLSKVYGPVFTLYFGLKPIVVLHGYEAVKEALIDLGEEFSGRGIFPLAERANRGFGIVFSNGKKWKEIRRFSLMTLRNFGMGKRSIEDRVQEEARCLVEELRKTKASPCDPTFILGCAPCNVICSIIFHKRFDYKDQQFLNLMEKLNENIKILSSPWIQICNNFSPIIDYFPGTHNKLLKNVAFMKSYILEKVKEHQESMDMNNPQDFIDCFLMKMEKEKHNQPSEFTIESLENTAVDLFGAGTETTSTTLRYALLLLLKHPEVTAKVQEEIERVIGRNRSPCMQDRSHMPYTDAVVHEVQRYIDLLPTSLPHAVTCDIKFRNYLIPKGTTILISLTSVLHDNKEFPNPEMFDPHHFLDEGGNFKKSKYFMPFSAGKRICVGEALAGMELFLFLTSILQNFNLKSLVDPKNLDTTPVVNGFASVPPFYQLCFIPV

In the case of `COCC(=O)N1CCC2(CCCN(C(=O)Nc3cccc(F)c3)C2)CC1`, the Potency in assay [1] was > 11.4 µM (inactive); in [6], > 46 µM (inactive). Besides, the values for the activity change, negative = inhibition in [2], in assay [4] and in assay [9] were -4.55% (inactive), 3.84% (inactive) and 7.2% (inactive), respectively. For the same compound, the Potency result in assay [3], in assay [8] and in [10] was “inactive” in each case. Moreover, in assay [5], the activity, negative = inhibition was -4.68% (inactive). For the same compound, in assay [7], the compound was called inactive. Further, the max response in assay [9] (setting [14]) stood at 4.52%; in [9] (setting [15]) it was 14.2%.

For `O=C(c1ccco1)N1CCC2(CC1)CCN(c1ccccc1)CC2`, the Potency in assay [1] is > 11.4 µM (inactive); in [6], > 46 µM (inactive). The activity change, negative = inhibition in assay [2] was 2.89% (inactive); in assay [4] it was -1.84% (inactive); in assay [9], 1.71% (inactive). Moreover, the Potency result in assay [3], in [8] and in assay [10] was “inactive” in each case. Further, the activity, negative = inhibition in [5] is -6.6% (inactive). In addition, the compound was called inactive in assay [7]. In addition, the max response was 23.3% in assay [9] (setting [14]) and 29.9% in assay [9] (setting [15]).

In the case of `COc1ccc(NC(=O)N2CC3(CCN(S(C)(=O)=O)CC3)C2)cc1`, the results for the Potency in assay [1] and in assay [6] were > 11.4 µM (inactive) and > 46 µM (inactive), respectively. Also, the figures for the activity change, negative = inhibition in [2], in [4] and in assay [9] were -11.2% (inactive), 24.5% (inactive) and 4.64% (inactive), respectively. Besides, the Potency entry in [3], in assay [8] and in [10] was “inactive” in each case. For the same compound, the activity, negative = inhibition in [5] was 5.18% (inactive). In addition, the result in [7] was inactive. The max response was -10.6% in [9] (setting [14]) and -5.17% in [9] (setting [15]).

Consider `COc1ccccc1CN1CC[C@@]2(CCCN(C(=O)c3c(C)noc3C)C2)C1`, for which the results for the Potency in assay [1], in assay [6] and in assay [12] were > 11.4 µM (inactive), > 46 µM (inactive) and 1.58 µM (active), respectively. Further, the activity change, negative = inhibition is -0.263% (inactive) in [2], -13.2% (inactive) in [4] and 6.24% (inactive) in assay [9]. The Potency result in assay [3], in [8], in assay [11], in assay [13] and in [10] was “inactive” each time. The activity, negative = inhibition in assay [5] was -3.34% (inactive). Further, the outcome in assay [7] was inactive. In addition, the max response in [9] (setting [14]) amounted to 6.8%; in assay [9] (setting [15]), 12.8%.

Consider `COc1ccc(C(=O)N2CCC3(CCCN(Cc4ccncc4)C3)CC2)cc1`, for which the Potency in [1] was > 11.4 µM (inactive); in assay [6], > 46 µM (inactive); in assay [11], 3.16 µM (active); in [12] it was 7.94 µM (active). In addition, the figures for the activity change, negative = inhibition in [2], in assay [4] and in assay [9] were -3.23% (inactive), -17.9% (inactive) and 3.4% (inactive), respectively. The Potency entry in [3], in assay [8], in assay [13] and in assay [10] was “inactive” throughout. For the same compound, in assay [5], the activity, negative = inhibition is 2.74% (inactive). The result in [7] was inactive. Also, the max response in assay [9] (setting [14]) worked out at 2.99%; in [9] (setting [15]), 8.92%.

`CS(=O)(=O)N1CCC2(CCCN(C(=O)Nc3cccc(C#N)c3)C2)CC1`: the values for the Potency in [1] and in [6] were > 11.4 µM (inactive) and > 46 µM (inactive), respectively. Moreover, the activity change, negative = inhibition was 2.54% (inactive) in assay [2], 1.96% (inactive) in [4] and 6.12% (inactive) in assay [9]. In addition, the Potency result in assay [3], in assay [8], in assay [13] and in assay [10] was “inactive” throughout. The activity, negative = inhibition in [5] was 1.15% (inactive). Besides, the compound was called inactive in [7]. Besides, the figures for the max response in [9] (setting [14]) and in assay [9] (setting [15]) were 14.7% and 21%, respectively.
